Bead autofluor = flagged as autofluorescent in microsphere protease counterscreen; compound autofluorescence counterscreen, microsphere flow cytometry; stronger effect = higher value; fluorescence intensity (concentration not given with the values); 360,000 tested, 3.1% active; in the data active means fluorescence intensity above about 16000; inconclusive means no clear call, values can overlap the other calls
PriA SSB inh = inhibitors of Klebsiella pneumoniae PriA binding to SSB C-terminal tail; AID 1272365; AlphaScreen SSBct-PriA binding, biotinylated peptide; inhibition, % at 33 µM; 430,000 tested, 0.6% active; in the data active means inhibition mostly above about 37%, no sharp cut-off; inactive means mostly below about 20%;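 further: plate controls were negative control peptide for no effect and reference peptide for full effect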
Anthrax LF inh2 = inhibitors of Bacillus anthracis lethal factor protease. 360,000 tested, 0.12% active. inhibition, % at 10 µM. multiplex microsphere protease cleavage assay, LF; further: plate controls were buffer without enzyme for full effect and enzyme alone for no effect
BoNT-F LC inh = blocks Botulinum neurotoxin F light chain protease. 360,000 tested, 0.22% active. Multiplex microsphere protease cleavage assay, flow cytometry. inhibition, % at 10 µM; in the data active means inhibition above about 35%, passing the limit was not always enough; inconclusive means no clear call, values can overlap the other calls; further: plate controls were buffer without enzyme for full effect and enzyme alone for no effect
MazEF act = activators of E. coli MazEF toxin-antitoxin RNase; P0AE70; FAM/BHQ RNA-DNA oligo cleavage fluorescence, 5 h; activation, % at 20 µM; 350,000 tested, 0.32% active; in the data active means activation above about 50%
Target sequence (P0AE70 whole entry, looked up): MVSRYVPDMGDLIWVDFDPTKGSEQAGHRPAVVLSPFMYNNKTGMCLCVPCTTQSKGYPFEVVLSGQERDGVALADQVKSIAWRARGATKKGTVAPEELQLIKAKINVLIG
BoNT A protease = blocks Botulinum neurotoxin A light chain protease; multiplex microsphere protease substrate cleavage, flow cytometry; inhibition, % at 10 µM; 360,000 tested, 0.17% active; AID 588499; further: plate controls were buffer without enzyme for full effect and enzyme alone for no effect
* marks the source's active call; other numbers are inactive results; ? = inconclusive; · = no result shown; ! = a repeat was not active. Sampled rows, rich in hits. Any-hit rate of the full collection: about 3.3%. Unless noted, no stated cut-off is given here; in the data, active means inhibition above about 30%; inconclusive means no clear call, values can overlap the other calls; inactive means below that.

SMILES	Bead autofluor	PriA SSB inh	Anthrax LF inh2	BoNT-F LC inh	MazEF act	BoNT A protease
COC(=O)c1ccc(NC(=O)CSc2nc3ccccc3c(=O)[nH]2)cc1	20547*	-10	-1	0	24	0
CCCCOC(=O)C1=C(C)Nc2ncnn2C1c1ccc(OC)c(OC)c1OC (centres undefined)	23980*	0	-2	-3	-1	-2
O=S(=O)(NCCn1ccnc1-c1ncccn1)c1ccc(Cl)s1	·	44*	·	·	·	·
Cc1ccc(NC(=O)C(C)C(=O)Nc2ccc(C)cc2)cc1	4833	25	-5	0	-4	0
Cc1ccc(Cn2ccc(NC(=O)c3cc(-c4ccc5c(c4)OCO5)on3)n2)cc1	10162	-2	3	2	1	0
Cc1ccc(S(=O)(=O)Nc2c(S(=O)(=O)c3ccccc3)c3nc4ccccc4nc3n2CCc2ccccc2)cc1	·	45	·	·	·	·
CCc1nnc(C2CCN(S(=O)(=O)c3ccccc3)CC2)s1	·	7	·	·	·	·
O=C(CC1CSc2nc3c(c(=O)n21)CCCC3)NCc1ccccc1Cl (centres undefined)	·	-16	·	·	·	·
Cc1cccc(CSc2nnnn2-c2ccccc2)c1	2478	-64	-4	4	-11	0
Cc1ccc(/C=C2/SC(=S)N(c3ccc(S(=O)(=O)Nc4nccs4)cc3)C2=O)cc1	2972	-5	4	?	-8	4
CCOC(=O)c1csc(NS(=O)(=O)Cc2noc3ccccc23)n1	·	4	·	·	·	·
COc1ccc(NC(=O)c2cc(=O)c3ccccc3o2)c2ccccc12	·	5	·	·	·	·
CC(C)COP(=O)(c1ccc(N(C)C)cc1)C(O)c1ccccn1 (centres undefined)	10074	9	1	5	8	1
CCCc1nc(SCC(=O)Nc2nc(C)cs2)c2c(=O)n(C)c(=O)n(C)c2n1	·	-9	·	·	·	·
Cn1c2ccc(F)cc2c2ncn(Cc3ccco3)c(=O)c21	23973*	-1	-2	-7	2	-2
CCNc1sc(C(=O)c2cccs2)c(N)c1-c1nc2ccccc2s1	2901	55*	-4	-20	6	3
COc1ccc2nc(-c3ccc(NC(=O)C(C)(C)C)cc3)cn2n1	·	-18	·	·	·	·
COC(=O)c1cc(S(=O)(=O)N2CCC(C)CC2)ccc1F	22718*	-35	-1	2	6	2
Cc1nc(NC(=O)c2oc3ccccc3c2C)sc1C(=O)N(C)C	24342*	5	-6	-3	6	-2
CCCN1CCCc2cc(CCNS(=O)(=O)Cc3cccc(Cl)c3)ccc21	·	55*	·	·	·	·
NC(=O)c1nc(C2CCCCC2)nc2c1[nH]c(=O)n2-c1ccc(F)cc1	4964	-11	2	-8	86*	0
Cn1c(=O)c2c(nc(NCCCN3CCOCC3)n2Cc2cccc(Cl)c2)n(C)c1=O	22276*	-26	-1	6	-2	2
CCOC(=O)C1=C(c2ccccc2)N=c2s/c(=C\c3cc(OC)c(OC)c(OC)c3)c(=O)n2C1c1cccs1 (centres undefined)	3932	·	34*	19	-62	41*
Fc1ccc(-c2cc(C(F)(F)F)nc(-n3cccn3)n2)cc1	4886	-22	-2	1	7	0
COC(=O)c1ccc(C(=O)Nc2nnc(-c3cc(C)n(C)n3)o2)cc1	·	95*	·	·	·	·
SMILES	Bead autofluor	PriA SSB inh	Anthrax LF inh2	BoNT-F LC inh	MazEF act	BoNT A protease
CN(C)S(=O)(=O)N1CCC(COCc2ccc(Cl)cc2)CC1	·	-17	·	·	·	·
CCCN1CCCc2cc(CN(CCCN3CCOCC3)C(=O)Nc3ccc(OCC)cc3)ccc21	22682*	50	-6	-14	10	0
O=C(Cc1ccccc1Cl)NCC[C@H](O)c1cccs1	·	-18	·	·	·	·
O=C(NCc1cccs1)c1cccnc1C(=O)O	17016*	-10	-7	-3	5	?
CCN1CCN(S(=O)(=O)CCNC(=O)c2ccccc2F)CC1	·	-4	·	·	·	·
O=C(Nc1ccccc1[N+](=O)[O-])C(=O)N1CCN(Cc2ccc3c(c2)OCO3)CC1	·	50*	·	·	·	·
CNc1nc(-c2c[nH]c3ccccc23)cs1	1655	52*	?	?	-10	?
Nn1c(SCc2ccc(F)cc2)nnc1-c1ccncc1	3272	-12	?	55*	-8	8
CCOc1ccccc1C(=O)NC[C@@](O)(c1ccccc1)C1CC1	·	-10	·	·	·	·
COc1cc(C(C)=O)ccc1OC(=O)N(c1ccccc1)c1ccccc1	·	9	·	·	·	·
Brc1ccc(-c2nn3c(-c4ccco4)nnc3s2)o1	22193*	-14	-2	3	3	?
